From the supplement of paper PMC12645437, “Orthogonal IMiD-Degron Pairs Induce Selective Protein Degradation in Cells” (ACS Chemical Biology, 2025)
Whole data set: some 8,300 sequences, median “log2 fold change of degron read counts, EGFP-low vs EGFP+ sorted cells (limma voom), compound-induced degradation” near -1.1, cut for the highest 2% near 3.2. This is one part of a sample in which the highest values are shown more often than they occur.

T1: CRBN, Q96SW2
T1 chain: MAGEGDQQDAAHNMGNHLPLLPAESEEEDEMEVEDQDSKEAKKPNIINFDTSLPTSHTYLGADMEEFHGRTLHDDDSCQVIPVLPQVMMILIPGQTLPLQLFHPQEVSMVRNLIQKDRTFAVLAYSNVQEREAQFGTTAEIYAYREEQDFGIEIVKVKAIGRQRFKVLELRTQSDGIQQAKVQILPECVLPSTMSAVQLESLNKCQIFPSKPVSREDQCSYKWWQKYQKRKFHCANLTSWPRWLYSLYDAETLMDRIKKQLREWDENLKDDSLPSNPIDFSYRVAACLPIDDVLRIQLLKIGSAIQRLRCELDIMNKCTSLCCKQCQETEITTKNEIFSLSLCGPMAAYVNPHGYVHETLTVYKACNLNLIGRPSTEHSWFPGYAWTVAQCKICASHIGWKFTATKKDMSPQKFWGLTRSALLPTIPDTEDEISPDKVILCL


Target: T1, CRBN, Q96SW2
Test: log2 fold change of degron read counts, EGFP-low vs EGFP+ sorted cells (limma voom), compound-induced degradation; higher = more compound-induced degradation of the degron-EGFP fusion; degrons are variants of IKZF1/3 zinc finger 2; compound dose not given here
Details: Jurkat, 18 h
Protocol: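 Pooled library of 8380 IKZF3 ZF2 degron mutants (positions 146-167 varied within the IKZF3 130-189 degron; only the varied core is printed, flanks not printed) fused to EGFP with IRES-mCherry, lentivirally expressed in Jurkat cells. mCherry+ cells were treated with one IMiD compound for 18 h (dose not stated) and FACS-sorted into EGFP-low and EGFP+ populations. Degron sequences were counted by NGS, and log2FC (EGFP-low vs EGFP+) was estimated by limma voom over 3 biological replicates.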

[1] = compound: compound 19 (5-tert-butyl-thalidomide)
[2] = compound: compound 22 (5-morpholino-thalidomide)
[3] = compound: compound 33 (diphenyl IMiD analogue)
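Note: pooled lentiviral library of zinc finger degron-EGFP fusions in mCherry-positive Jurkat cells, FACS-sorted after compound exposure, with degron abundance counted by next-generation sequencing.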

Sequence	log2 fold change of degron read counts [1]	log2 fold change of degron read counts [2]	log2 fold change of degron read counts [3]	log2 fold change of degron read counts (compound: thalidomide)
LVCEICGFGCTQKGNLLRHIKL [46L_47V_49E_50I_52G_53F_54G_55C_67L_, Q9UKT9]	1.26	1.94	0.702	2.41
FMCPICGHYFTQKGNLLRHIKL [46F_47M_49P_50I_52G_53H_54Y_55F_67L_, Q9UKT9]	-2.08	-2.18	-1.11	-1.8
FVCDICGAPFTQKGNLLRHIKL [46F_47V_49D_50I_52G_53A_54P_55F_67L_, Q9UKT9]	1.63	3.29	1.93	2.61
FFCDICGAPFTQKGNLLRHIKL [46F_47F_49D_50I_52G_53A_54P_55F_67L_, Q9UKT9]	3.92	3.16	1.06	-0.36
FYCDICGAPFTQKGNLLRHIKL [46F_47Y_49D_50I_52G_53A_54P_55F_67L_, Q9UKT9]	3.86	3.56	2.02	0.27
FCCDICGAPFTQKGNLLRHIKL [46F_47C_49D_50I_52G_53A_54P_55F_67L_, Q9UKT9]	2.7	2.21	0.465	0.477
FQCDICGAPFTQKGNLLRHIKL [46F_47Q_49D_50I_52G_53A_54P_55F_67L_, Q9UKT9]	2.56	3.14	0.968	3.35
FWCDICGAPFTQKGNLLRHIKL [46F_47W_49D_50I_52G_53A_54P_55F_67L_, Q9UKT9]	2.91	2.32	1.2	-0.538
FFCDICGADFTQKGNLLRHIKL [46F_47F_49D_50I_52G_53A_54D_55F_67L_, Q9UKT9]	-0.121	-0.935	-2.01	-2.27
FMCNICGAVFTQKGNLLRHIKL [46F_47M_49N_50I_52G_53A_54V_55F_67L_, Q9UKT9]	-1.55	-0.801	1.53	0.369
FFCEICGHNFTQKGNLLRHIKL [46F_47F_49E_50I_52G_53H_54N_55F_67L_, Q9UKT9]	-2.59	-3.18	-2.38	-2.84
FRCDQCGAHFTQKGNLLRHIKL [46F_47R_49D_50Q_52G_53A_54H_55F_67L_, Q9UKT9]	-2.76	-2.89	-2.01	-2.48
FKCEICGAEFTQKGNLLRHIKL [46F_47K_49E_50I_52G_53A_54E_55F_67L_, Q9UKT9]	-0.284	-2.59	-3.54	-0.121
FCCNICGARFTQKGNLLRHIKL [46F_47C_49N_50I_52G_53A_54R_55F_67L_, Q9UKT9]	1.4	1.76	0.552	1.57
FNCDICGAPFTQKGNLLRHIKL [46F_47N_49D_50I_52G_53A_54P_55F_67L_, Q9UKT9]	2.68	1.25	-0.682	-0.153
FRCDICGAPFTQKGNLLRHIKL [46F_47R_49D_50I_52G_53A_54P_55F_67L_, Q9UKT9]	3.17	3.53	3.32	3.52
FICDICGAPFTQKGNLLRHIKL [46F_47I_49D_50I_52G_53A_54P_55F_67L_, Q9UKT9]	1.26	3.46	2.32	2.47
FACDICGAPFTQKGNLLRHIKL [46F_47A_49D_50I_52G_53A_54P_55F_67L_, Q9UKT9]	3.46	1.66	-0.501	0.383
FSCDICGAPFTQKGNLLRHIKL [46F_47S_49D_50I_52G_53A_54P_55F_67L_, Q9UKT9]	2.36	1.62	0.275	0.668
FTCDICGAPFTQKGNLLRHIKL [46F_47T_49D_50I_52G_53A_54P_55F_67L_, Q9UKT9]	2.1	2.86	1.41	1.93
FMCDICGAPFTQKGNLLRHIKL [46F_47M_49D_50I_52G_53A_54P_55F_67L_, Q9UKT9]	2.71	3.25	3.03	1.89
FKCDICGAPFTQKGNLLRHIKL [46F_47K_49D_50I_52G_53A_54P_55F_67L_, Q9UKT9]	1.21	0.288	-1.35	1.02
FDCDICGAPFTQKGNLLRHIKL [46F_47D_49D_50I_52G_53A_54P_55F_67L_, Q9UKT9]	0.272	-1.45	-1.51	-0.767
FECDICGAPFTQKGNLLRHIKL [46F_47E_49D_50I_52G_53A_54P_55F_67L_, Q9UKT9]	1.27	-1.62	-0.0281	0.305
FLCDICGAPFTQKGNLLRHIKL [46F_47L_49D_50I_52G_53A_54P_55F_67L_, Q9UKT9]	1.62	2.15	2.03	1.99
FGCDICGAPFTQKGNLLRHIKL [46F_47G_49D_50I_52G_53A_54P_55F_67L_, Q9UKT9]	0.329	-0.821	-1.38	-1.4
FSCDVCGAEFTQKGNLLRHIKL [46F_47S_49D_50V_52G_53A_54E_55F_67L_, Q9UKT9]	-0.733	-1.36	-1.13	-1.96
FNCNICGANFTQKGNLLRHIKL [46F_47N_49N_50I_52G_53A_54N_55F_67L_, Q9UKT9]	0.662	-0.0154	-0.393	-0.94
